Source: PubChem
rTrxR1 inhibitor: rat TrxR1 inhibition. recombinant rTrxR1, NADPH fluorescence consumption, selenite substrate. hit rate 1% among 390,000. Potency, µM (top dose mostly 114 µM), most hits filed as inhibitors. O89049; note: nearly all actives have a fitted effect of over 65% in size
Target sequence (O89049 whole entry, looked up): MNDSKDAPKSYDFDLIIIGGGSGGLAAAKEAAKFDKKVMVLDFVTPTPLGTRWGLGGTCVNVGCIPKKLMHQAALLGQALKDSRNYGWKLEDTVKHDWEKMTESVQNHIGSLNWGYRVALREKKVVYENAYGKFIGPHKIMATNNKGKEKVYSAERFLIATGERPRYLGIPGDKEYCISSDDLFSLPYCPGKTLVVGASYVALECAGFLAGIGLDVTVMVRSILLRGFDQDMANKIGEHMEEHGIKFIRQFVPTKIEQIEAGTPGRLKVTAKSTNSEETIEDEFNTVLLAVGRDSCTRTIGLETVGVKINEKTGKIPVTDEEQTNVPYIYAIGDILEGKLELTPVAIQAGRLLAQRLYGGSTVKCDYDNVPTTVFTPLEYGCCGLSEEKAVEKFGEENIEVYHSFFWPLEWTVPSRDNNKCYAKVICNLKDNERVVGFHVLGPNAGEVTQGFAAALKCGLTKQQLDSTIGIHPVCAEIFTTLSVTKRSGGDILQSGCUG
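Rat TrxR1 (90 nM in the dispensed reagent) was pre-reduced with 400 uM NADPH for 5 min at room temperature, then incubated with compound for 15 min. After 400 uM selenite was added, NADPH fluorescence (Ex 340/Em 450 nm) was followed for 8 min.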
TrxR1 substrate: rat thioredoxin reductase 1 substrate activity | Potency, µM (top dose mostly 114 µM) | hit rate 0.01% among 390,000 | purified TrxR1 substrate turnover, NADPH consumption readout; note: nearly all actives have a fitted effect of over 50% in size
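Rat TrxR1, dispensed at 90 nM, was prereduced with 400 uM NADPH (final) for 5 min at ~22 deg C, then incubated with compound 15 min before 400 uM selenite. A first-read NADPH fluorescence drop versus no-compound background flagged substrates.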
FBPA coupling cs: inhibits coupling enzyme system, counter-screen for aldolase hits; coupling enzyme system counterscreen, AmpLite Red fluorescence; activity change, negative = inhibition, % at 58.2 µM, hits read low; hit rate 0.67% among 290,000; AID 2472; in the data active = activity change below about -30%
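Final compound at 57.5 uM, incubated 10 min at RT with coupling enzyme reagent (glyceraldehyde-3-phosphate), then 20 min with substrate and AmpLite Red detection. Fluorescence read at 525/598 nm; tests interference with the coupling assay, not aldolase inhibition.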
RORg inh: blocks mouse ROR gamma transcriptional activity; P51450; Drosophila S2 Gal4-RORgamma UAS-luciferase reporter, 20 h; Potency, µM (doses to about 53.6 µM), actives largely listed as inhibitors; hit rate 5.4% among 310,000; AID 2551; note: nearly all actives have a fitted effect of over 60% in size
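ROR gamma transcriptional activity was tracked as Gal4-UAS luciferase output in stably transfected Drosophila Schneider cells, with compound added 1 hr before 700 uM copper sulfate induction and a 20 hr ambient-temperature incubation.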
Gal4-VP16 FLuc: counter-screen for ROR gamma inhibitors: Gal4-VP16 reporter; Drosophila S2 Gal4-VP16 UAS-luciferase, luminescence, 20 h; hit rate 3.5% among 310,000; Potency, µM (doses to about 53.6 µM), hits mostly inhibitors; AID 2546;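 note: Gal4-VP16 expression switched on by copper sulfate through the metallothionein promoter; nearly all actives have a fitted effect of over 50% in size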
GALK inh: galactokinase (human) inhibition; AID 1868; Purified GALK, Kinase-Glo residual ATP luminescence; Potency, µM (highest dose often 57.5 µM), hits mostly inhibitors; hit rate 0.007% among 270,000
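Human GALK (5 nM) with 35 uM ATP and 100 uM galactose in 20 mM HEPES pH 8.0, 5 mM MgCl2, 60 mM NaCl, 1 mM DTT, 0.01% BSA. After 1 h at room temperature, leftover ATP was read by Kinase-Glo Plus luminescence.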
Large screens that a line does not name were inactive. Rows were chosen to be rich in hits. Some 5.9% of all compounds tested hit in one or more screens of this group. Unless noted, calls come from the whole dose curve; as a rule, active = well fitted curve in the direction sought with a large enough effect; inconclusive = small, poorly fitted or top-dose-only effect, or another doubt; inactive = no such curve, though single readings can be large; an effect the other way counts as inactive or inconclusive.

O=C(N/N=C/C=C/c1ccco1)C(O)c1ccccc1 (configuration not stated)	rTrxR1 inhibitor 13µM (no result: FBPA coupling cs, RORg inh, Gal4-VP16 FLuc, GALK inh)
COc1ccc2ccccc2c1-c1sc(Nc2ccccc2)n[n+]1-c1ccc(F)cc1	none (no result: GALK inh)
CC1=C(C(=O)OCc2ccccc2)C(c2ccc3ccccc3c2)NC(=O)N1CCCCCC(=O)O (configuration not stated)	RORg inh 7.9µM (no result: GALK inh)
O=C(c1ccccc1)N1CCN(C2CCCCCC2)CC1	none
Cc1ccc2nc(-c3cc(-c4ccccc4)no3)cn2c1	RORg inh 1.41µM, Gal4-VP16 FLuc 3.98µM
Cc1ccsc1/C=N/n1c(-c2ccco2)n[nH]c1=S	none (no result: FBPA coupling cs)
O=C(NCCc1ccccc1)C1CCC(=O)N(Cc2ccc(Cl)cc2)C1 (configuration not stated)	none (no result: FBPA coupling cs)
O=C(NC(=S)N1CCN(c2ccccc2)CC1)c1ccccc1	RORg inh 1.41µM, Gal4-VP16 FLuc 1.12µM (no result: rTrxR1 inhibitor, TrxR1 substrate, FBPA coupling cs)
CC(Sc1nc2sc3c(c2c(=O)n1-c1ccccc1)CCCC3)C(=O)O (configuration not stated)	none
Cc1cccc(NC(=S)NC(=O)CCc2ccccc2)c1C	rTrxR1 inhibitor inconclusive, RORg inh 2.51µM, Gal4-VP16 FLuc inconclusive
CCN(c1ccccc1)S(=O)(=O)c1ccc(C(=O)Nc2cccc(NC(C)=O)c2)cc1	none (no result: FBPA coupling cs, RORg inh, Gal4-VP16 FLuc, GALK inh)
COCCNC(=S)N/N=C(\C)c1cccc([N+](=O)[O-])c1	RORg inh 3.5µM, Gal4-VP16 FLuc 7.1µM
Brc1ccc(-c2nn3c(-c4ccco4)nnc3s2)o1	rTrxR1 inhibitor 28µM
COc1ccccc1C(=O)NCc1ccccn1	RORg inh 8.91µM
C/C(=N/NC(=O)c1cc(C2CC2)[nH]n1)c1cccs1	RORg inh 11µM, Gal4-VP16 FLuc 10µM
O=C(NC(=S)Nc1ccccc1N1CCOCC1)c1ccc(Br)cc1	none (no result: RORg inh, Gal4-VP16 FLuc)
Cc1cccc(CNC(=O)c2ccc(-c3nc(CS(=O)(=O)c4ccccc4)c(C)o3)cc2)c1	none (no result: FBPA coupling cs, RORg inh, Gal4-VP16 FLuc, GALK inh)
COc1ccccc1-c1nnc(SCC(=O)Nc2ccc(Cl)cc2Cl)o1	none
COc1cccc(-c2noc(C3CCCN(C(=O)c4ccc(F)cc4F)C3)n2)c1 (configuration not stated)	Gal4-VP16 FLuc inconclusive
CCNc1c(NS(=O)(=O)c2ccc(OC)cc2)c(=O)oc2ccccc12	none
CC1(C)CC2(CC(c3ccccc3)Oc3cc(O)ccc32)NC(=O)N1 (configuration not stated)	none (no result: rTrxR1 inhibitor, TrxR1 substrate)
CCOC(=O)c1c(C)sc2c1N(C(=O)CCl)c1cc(Cl)ccc1S2	rTrxR1 inhibitor 5µM
O=C(CN1CCN(c2ccc([N+](=O)[O-])cc2)CC1)c1ccccc1	rTrxR1 inhibitor inconclusive
Cn1c(/C=C/c2ccc(Br)cc2)c([N+](=O)[O-])c(=O)n(C)c1=O	RORg inh 11µM
Cc1cc(NC(=O)CSCC(=O)Nc2nc3ccccc3[nH]2)no1	none (no result: FBPA coupling cs, RORg inh, Gal4-VP16 FLuc, GALK inh)
COCCCNC(=S)Nc1cc(C)c(C)cc1C	RORg inh 7.1µM, Gal4-VP16 FLuc 35µM
CCc1cc2c(SCC(=O)Nc3ccc(NC(C)=O)cc3)ncnc2s1	none (no result: FBPA coupling cs, RORg inh, Gal4-VP16 FLuc, GALK inh)
N#C/C(=C\c1ccc(N2CCOCC2)o1)c1nc2ccccc2[nH]1	rTrxR1 inhibitor inconclusive, FBPA coupling cs -49, RORg inh 16µM (no result: GALK inh)
CC1(C)CN=C(N(C(=O)Nc2ccccc2)c2ccccc2F)S1	none
CCCc1cc(Nc2ccccc2OCC)n2ncnc2n1	RORg inh 11µM, Gal4-VP16 FLuc inconclusive (no result: FBPA coupling cs)
Cc1ccc(CNC(=O)c2sc3nc[nH]c(=O)c3c2C)cc1	none (no result: FBPA coupling cs, RORg inh, Gal4-VP16 FLuc, GALK inh)
C=CCn1c(CCNC(=O)c2ccccc2F)nnc1SCC(=O)Nc1ccccc1F	none (no result: FBPA coupling cs)
CCCn1nc([N+](=O)[O-])c(C(C#N)c2nc3ccccc3s2)c(Cl)c1=O (configuration not stated)	rTrxR1 inhibitor 1.6µM, Gal4-VP16 FLuc inconclusive
N#CC1=C(N)SC(N)=C(C#N)C1c1c(Cl)cccc1Cl	FBPA coupling cs -51, RORg inh 8.9µM, Gal4-VP16 FLuc inconclusive
COc1ccccc1C(=O)NCCC(=O)Nc1ncccc1C	RORg inh 5.62µM, Gal4-VP16 FLuc 8.91µM (no result: FBPA coupling cs)
COC(C(=O)Nc1ccc(Cl)cc1C)c1ccccc1 (configuration not stated)	none (no result: GALK inh)
CNC(=O)c1[nH]cnc1C(=O)Nc1ccccc1OC	RORg inh 13µM, Gal4-VP16 FLuc 16µM
CSc1cccc(N2CC(C(=O)N(Cc3nnc(-c4ccccc4Cl)o3)C3CC3)CC2=O)c1 (configuration not stated)	RORg inh inconclusive (no result: FBPA coupling cs)
O=C(NC1CCCC1)C(c1ccc(F)cc1)N(Cc1ccc(F)cc1)C(=O)CCl (configuration not stated)	rTrxR1 inhibitor 40µM
Cc1ccc(C(c2nnnn2C2CCCC2)N2CCc3ccccc32)cc1 (configuration not stated)	RORg inh inconclusive, Gal4-VP16 FLuc inconclusive (no result: GALK inh)
CCCCC(=Nc1ccc(N)cc1)C1=C(O)C(C(=O)OC)C(C)(C)CC1=O (configuration not stated)	rTrxR1 inhibitor inconclusive, FBPA coupling cs -39.9
